Test results reported in PubChem BioAssay (NCI).
The panel holds about 83,000 compounds, 20% with a hit somewhere; the sample as a whole holds those more often.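 Each cell line was grown in a 96-well plate and treated with one concentration of compound for 48 hours. Values below 10 were considered active.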 Unmarked numbers belong to inactive results. Active and inactive are the calls of the source.

Tests used:
Test in all cases: NCI-60 one-dose screen, 48 h (100 = growth as untreated, 0 = no growth, -100 = all killed)
Details in all cases: 10 µM unless noted
NCI-H23 lung = tested on: NCI-H23 lung
NCI-H226 lung = tested on: NCI-H226 lung
NCI-H322M lung = tested on: NCI-H322M lung
HOP-62 NSCLC = tested on: HOP-62 NSCLC
NCI-H460 lung = tested on: NCI-H460 lung
HOP-92 NSCLC = tested on: HOP-92 NSCLC
NCI-H522 lung = tested on: NCI-H522 lung
A549/ATCC NSCLC = tested on: A549/ATCC NSCLC
786-0 renal = tested on: 786-0 renal
COLO 205 colon = tested on: COLO 205 colon
DU-145 prostate = tested on: DU-145 prostate
MALME-3M melanoma = tested on: MALME-3M melanoma
MDA-MB-231 breast = tested on: MDA-MB-231 breast
RXF 393 renal = tested on: RXF 393 renal
SF-268 CNS = tested on: SF-268 CNS
SF-295 CNS = tested on: SF-295 CNS
SF-539 CNS = tested on: SF-539 CNS
UACC-257 melanoma = tested on: UACC-257 melanoma
M14 melanoma = tested on: M14 melanoma
K-562 leukemia = tested on: K-562 leukemia

## COc1ccc2cc(-c3nn(-c4ccc(C(=O)O)cc4)cc3CO)ccc2c1
NCI-H23 lung
  growth: 97.9%
NCI-H226 lung
  growth: 99.7%
NCI-H322M lung
  growth: 97%
HOP-62 NSCLC
  growth: 104%
NCI-H460 lung
  growth: 99.1%
HOP-92 NSCLC
  growth: 102%
NCI-H522 lung
  growth: 82.6%
A549/ATCC NSCLC
  growth: 102%
786-0 renal
  growth: 99.6%
COLO 205 colon
  growth: 114%
DU-145 prostate
  growth: 103%
MALME-3M melanoma
  growth: 106%
MDA-MB-231 breast
  growth: 111%
RXF 393 renal
  growth: 122%
SF-268 CNS
  growth: 86.3%
SF-295 CNS
  growth: 99.1%
SF-539 CNS
  growth: 93.1%
UACC-257 melanoma
  growth: 103%
M14 melanoma
  growth: 98.7%

## Cc1cc(N2CCCC2)nc(NC2CCCC(Nc3ccnc4cc(Cl)ccc34)C2)n1 (configuration not stated)
NCI-H23 lung
  growth: -41.4% (active)
NCI-H226 lung
  growth: -56.2% (active)
NCI-H322M lung
  growth: -42.6% (active)
HOP-62 NSCLC
  growth: -84.4% (active)
NCI-H460 lung
  growth: -66.3% (active)
HOP-92 NSCLC
  growth: -82.7% (active)
NCI-H522 lung
  growth: -76.3% (active)
A549/ATCC NSCLC
  growth: -88.6% (active)
786-0 renal
  growth: -91.1% (active)
COLO 205 colon
  growth: -90.7% (active)
DU-145 prostate
  growth: -21.8% (active)
MALME-3M melanoma
  growth: -80.4% (active)
MDA-MB-231 breast
  growth: -77% (active)
RXF 393 renal
  growth: -84.5% (active)
SF-268 CNS
  growth: -36.7% (active)
SF-295 CNS
  growth: -80.8% (active)
SF-539 CNS
  growth: -92.5% (active)
UACC-257 melanoma
  growth: -84.3% (active)
M14 melanoma
  growth: -83.6% (active)

## Clc1ccc2c(NCCNc3nc(N4CCOCC4)nc4ccccc34)ccnc2c1
NCI-H23 lung
  growth: 44%
NCI-H226 lung
  growth: -22.5% (active)
NCI-H322M lung
  growth: 15.9%
HOP-62 NSCLC
  growth: -37.1% (active)
NCI-H460 lung
  growth: -29.3% (active)
HOP-92 NSCLC
  growth: -41.6% (active)
NCI-H522 lung
  growth: -70.6% (active)
A549/ATCC NSCLC
  growth: 5.31% (active)
786-0 renal
  growth: -39.9% (active)
COLO 205 colon
  growth: -67.5% (active)
DU-145 prostate
  growth: 29.9%
MALME-3M melanoma
  growth: -50.9% (active)
MDA-MB-231 breast
  growth: -56% (active)
RXF 393 renal
  growth: -39.4% (active)
SF-268 CNS
  growth: 11.5%
SF-295 CNS
  growth: -83% (active)
SF-539 CNS
  growth: -80.2% (active)
UACC-257 melanoma
  growth: 90.5%
M14 melanoma
  growth: -65.5% (active)

## CC[N+](CC)=c1sc2c(s1)C(c1ccc(Cl)cc1)Oc1ccc(Cl)cc1-2 (configuration not stated)
NCI-H23 lung
  growth: 6.45% (active)
NCI-H226 lung
  growth: 52.1%
NCI-H322M lung
  growth: 16.8%
HOP-62 NSCLC
  growth: 12.4%
NCI-H460 lung
  growth: -29.6% (active)
HOP-92 NSCLC
  growth: -18% (active)
NCI-H522 lung
  growth: -12.9% (active)
A549/ATCC NSCLC
  growth: 7.61% (active)
786-0 renal
  growth: 30.7%
COLO 205 colon
  growth: -69.6% (active)
DU-145 prostate
  growth: 24.4%
MALME-3M melanoma
  growth: -9.37% (active)
MDA-MB-231 breast
  growth: -38% (active)
RXF 393 renal
  growth: 10.7%
SF-268 CNS
  growth: 24%
SF-295 CNS
  growth: 2.98% (active)
SF-539 CNS
  growth: -22.1% (active)
UACC-257 melanoma
  growth: -7.21% (active)
M14 melanoma
  growth: 17.3%

## CCOc1ccc(-n2nc(C(=O)Nc3ccccc3)nc2-c2cc(OC)c(OC)c(OC)c2)cc1
NCI-H23 lung
  growth: 66.6%
NCI-H226 lung
  growth: 80%
NCI-H322M lung
  growth: 67.6%
HOP-62 NSCLC
  growth: 55.7%
NCI-H460 lung
  growth: 27.9%
HOP-92 NSCLC
  growth: 46%
NCI-H522 lung
  growth: 22.8%
A549/ATCC NSCLC
  growth: 41.4%
786-0 renal
  growth: 69.4%
COLO 205 colon
  growth: 22.1%
DU-145 prostate
  growth: 89.6%
MALME-3M melanoma
  growth: 54.5%
MDA-MB-231 breast
  growth: 43.9%
RXF 393 renal
  growth: 69.2%
SF-268 CNS
  growth: 76.5%
SF-295 CNS
  growth: 34%
SF-539 CNS
  growth: 62%
UACC-257 melanoma
  growth: 66.4%
M14 melanoma
  growth: 38%

## COc1cc2c(cc1O)CC[C@@H]1[C@@H]2CC[C@]2(C)[C@@H](OCCN(C)C)CC[C@@H]12
NCI-H23 lung
  growth: 42.3%
NCI-H226 lung
  growth: 76.5%
NCI-H322M lung
  growth: 51.3%
HOP-62 NSCLC
  growth: 59.9%
NCI-H460 lung
  growth: 39.6%
HOP-92 NSCLC
  growth: 48.6%
NCI-H522 lung
  growth: 18.4%
A549/ATCC NSCLC
  growth: 66.5%
786-0 renal
  growth: 57.9%
COLO 205 colon
  growth: 58.8%
DU-145 prostate
  growth: 12.8%
MALME-3M melanoma
  growth: 16.7%
MDA-MB-231 breast
  growth: 16.2%
RXF 393 renal
  growth: 52.4%
SF-268 CNS
  growth: 56.2%
SF-295 CNS
  growth: -4.56% (active)
SF-539 CNS
  growth: 4.14% (active)
UACC-257 melanoma
  growth: -18.2% (active)
M14 melanoma
  growth: 0.0496% (active)

## COC(=O)c1ccc(Cn2cnc3c(N)ncnc32)cc1
NCI-H23 lung
  growth: 103%
NCI-H226 lung
  growth: 106%
NCI-H322M lung
  growth: 106%
HOP-62 NSCLC
  growth: 97%
NCI-H460 lung
  growth: 115%
HOP-92 NSCLC
  growth: 92.1%
NCI-H522 lung
  growth: 69.6%
A549/ATCC NSCLC
  growth: 104%
786-0 renal
  growth: 114%
COLO 205 colon
  growth: 109%
K-562 leukemia
  growth: 89.4%
MDA-MB-231 breast
  growth: 87.7%
RXF 393 renal
  growth: 102%
SF-268 CNS
  growth: 114%
SF-295 CNS
  growth: 109%
SF-539 CNS
  growth: 92.1%
UACC-257 melanoma
  growth: 116%
M14 melanoma
  growth: 110%
